The values below come from PubChem BioAssay (NCI).

Among the test systems are NCI-H23 lung; NCI-H226 lung; NCI-H322M lung; HOP-62 NSCLC; NCI-H460 lung; HOP-92 NSCLC; NCI-H522 lung; A549/ATCC NSCLC; 786-0 renal; COLO 205 colon; DU-145 prostate; K-562 leukemia; MALME-3M melanoma; MDA-MB-231 breast; RXF 393 renal; SF-268 CNS; SF-295 CNS; SF-539 CNS; UACC-257 melanoma; M14 melanoma.
Common to all, as to experiment: NCI-60 one-dose screen, 48 h (100 = growth as untreated, 0 = no growth, -100 = all killed)
Common to all, as to details: 10 µM unless noted

Each structure is given as a SMILES string. This is part of a sample that, as a whole, favours compounds with a hit. Of some 83,000 tested, about 20% had one in any assay.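 Method: cells in 96-well plates; compound added at one concentration; 48 h incubation; percent growth measured; values under 10 scored active.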 Values without a mark were called inactive. Active and inactive are the calls of the source.

As for `Cc1nn(-c2ccc(Br)cc2)c2nc3[nH]c(=O)[nH]c(=O)c3nc12`, the growth in the experiment with NCI-H23 lung was 99%; in the experiment on NCI-H226 lung it was 103%; with NCI-H322M lung it was 119%; in the experiment with HOP-62 NSCLC, 120%; in the experiment with NCI-H460 lung, 108%; in the experiment on HOP-92 NSCLC, 110%. In addition, the growth in the experiment on NCI-H522 lung is 98.1%; with A549/ATCC NSCLC it was 102%; with 786-0 renal, 100%; with COLO 205 colon, 115%; in the experiment with DU-145 prostate it was 114%; with K-562 leukemia it was 101%. Further, the growth with MALME-3M melanoma is 108%; in the experiment with MDA-MB-231 breast it was 110%; in the experiment with RXF 393 renal it was 114%; in the experiment with SF-268 CNS, 110%; in the experiment on SF-295 CNS, 98.6%; in the experiment with SF-539 CNS, 99.7%. Besides, the growth is 99% in the experiment with UACC-257 melanoma and 112% in the experiment on M14 melanoma.

Turning to `Cc1ccc(-c2nc([P+](c3ccccc3)(c3ccccc3)c3ccccc3)c(N3CCOCC3)o2)cc1`, the growth is -9.72% (active) with NCI-H23 lung; -2.72% (active) in the experiment with NCI-H226 lung; 7.88% (active) in the experiment with NCI-H322M lung; -41.5% (active) in the experiment with HOP-62 NSCLC; 3.34% (active) in the experiment on NCI-H460 lung; -28.7% (active) with HOP-92 NSCLC. The growth in the experiment on NCI-H522 lung is 0.415% (active); in the experiment on A549/ATCC NSCLC, 9.89% (active); in the experiment on 786-0 renal it was 15.9%; in the experiment on COLO 205 colon, -70% (active); in the experiment with DU-145 prostate, 12.9%; in the experiment on K-562 leukemia it was 4.64% (active). The growth is -18.8% (active) with MALME-3M melanoma; -0.628% (active) in the experiment on MDA-MB-231 breast; -1.34% (active) with RXF 393 renal; 12.5% with SF-268 CNS; -10.3% (active) in the experiment with SF-295 CNS; 19.3% with SF-539 CNS. Also, the growth in the experiment on UACC-257 melanoma was -4.98% (active); with M14 melanoma it was 0.413% (active).

For `CCOC(=O)C1OC1(c1ccccc1)c1ccccc1` (stereo not given), the growth is 111% in the experiment on NCI-H23 lung; 106% in the experiment with NCI-H226 lung; 120% with NCI-H322M lung; 118% with HOP-62 NSCLC; 109% in the experiment with NCI-H460 lung; 107% with HOP-92 NSCLC. For the same compound, the growth was 107% in the experiment with NCI-H522 lung; 84.3% in the experiment on A549/ATCC NSCLC; 117% with 786-0 renal; 119% with COLO 205 colon; 108% with DU-145 prostate; 109% in the experiment with K-562 leukemia. In addition, the growth was 110% with MALME-3M melanoma; 98.9% in the experiment on MDA-MB-231 breast; 113% in the experiment on RXF 393 renal; 94.2% with SF-268 CNS; 113% in the experiment on SF-295 CNS; 106% in the experiment on SF-539 CNS. Besides, the figures for the growth in the experiment with UACC-257 melanoma and in the experiment on M14 melanoma were 95.7% and 107%, respectively.

On to `Cc1ccc(/C=C(\C#N)c2cc3ccccc3n2C)cc1`, for which the growth was 24.6% with NCI-H23 lung; 57.6% with NCI-H226 lung; 58.7% with NCI-H322M lung; 47.1% in the experiment with HOP-62 NSCLC; 11% with NCI-H460 lung; 90.5% in the experiment on HOP-92 NSCLC. Also, the growth in the experiment on NCI-H522 lung is 31.3%; in the experiment on A549/ATCC NSCLC, 31.2%; in the experiment with 786-0 renal it was 49.9%; in the experiment on COLO 205 colon, 3.21% (active); with DU-145 prostate, 25.5%; in the experiment with K-562 leukemia it was 14.7%. For the same compound, the growth in the experiment on MALME-3M melanoma is 59.8%; in the experiment with MDA-MB-231 breast, 18.7%; in the experiment with RXF 393 renal, 20.6%; with SF-268 CNS, 64.4%; in the experiment on SF-295 CNS, 9.43% (active); in the experiment on SF-539 CNS, 8.03% (active). The growth with UACC-257 melanoma was 89.6%; with M14 melanoma it was 14%.

For the compound `Cn1nc(-c2ccccc2)c2c(-c3ccccc3)onc2c1=O`, the growth in the experiment on NCI-H23 lung is 48%; in the experiment on NCI-H226 lung, 62.1%; in the experiment on NCI-H322M lung it was 55.4%; in the experiment on HOP-62 NSCLC, 31%; with NCI-H460 lung it was 28.3%; in the experiment on HOP-92 NSCLC it was 43.9%. Besides, the growth in the experiment with NCI-H522 lung was 10.6%; in the experiment with A549/ATCC NSCLC, 35.4%; in the experiment with 786-0 renal, 49.7%; in the experiment with COLO 205 colon, 15.2%; in the experiment with DU-145 prostate it was 34.6%; in the experiment on K-562 leukemia, 13%. For the same compound, the growth was 62.9% with MALME-3M melanoma; 52% in the experiment on MDA-MB-231 breast; 23.8% in the experiment on RXF 393 renal; 47% in the experiment on SF-268 CNS; 27.3% in the experiment on SF-295 CNS; 2.75% (active) in the experiment on SF-539 CNS. The growth with UACC-257 melanoma is 49.2%; with M14 melanoma, 42.3%.

With `CC(=O)c1c(C)[nH]c(-c2nc3ccc(N4CCN(C)CC4)cc3[nH]2)c1-c1ccc(N(C)C)cc1`, the growth in the experiment on NCI-H23 lung is 40%; with NCI-H226 lung, 47.4%; in the experiment on NCI-H322M lung it was 40.6%; in the experiment with HOP-62 NSCLC, 24.6%; with NCI-H460 lung it was 53%; with HOP-92 NSCLC, 33.1%. The growth with NCI-H522 lung is 42.1%; with A549/ATCC NSCLC, 40.2%; in the experiment with 786-0 renal it was 38.7%; in the experiment on COLO 205 colon, 7% (active); in the experiment on DU-145 prostate it was 63.9%; with K-562 leukemia, 21.1%. Further, the growth was 26.7% with MALME-3M melanoma; 36.1% in the experiment with MDA-MB-231 breast; 37.2% in the experiment on RXF 393 renal; 59.4% in the experiment on SF-268 CNS; 43.2% in the experiment on SF-295 CNS; 39.3% with SF-539 CNS. In addition, the growth in the experiment with UACC-257 melanoma was 36.4%; in the experiment with M14 melanoma, 34.6%.

In the case of `N#CC1=C(N)Oc2c(c(N)nn2-c2ccccc2)C1c1ccc(Cl)cc1` (stereo not given), the growth in the experiment on NCI-H23 lung is 93.4%; with NCI-H226 lung, 87.2%; in the experiment with NCI-H322M lung, 101%; in the experiment on HOP-62 NSCLC it was 89.8%; in the experiment with NCI-H460 lung, 103%; in the experiment on HOP-92 NSCLC, 92.7%. For the same compound, the growth is 87.6% in the experiment with NCI-H522 lung; 100% with A549/ATCC NSCLC; 98.8% in the experiment on 786-0 renal; 106% with COLO 205 colon; 99.6% in the experiment on DU-145 prostate; 106% with K-562 leukemia. Besides, the growth is 106% with MALME-3M melanoma; 87.5% with MDA-MB-231 breast; 93.8% in the experiment with RXF 393 renal; 94.1% in the experiment with SF-268 CNS; 96.6% in the experiment on SF-295 CNS; 98.4% in the experiment with SF-539 CNS. Moreover, the growth is 105% with UACC-257 melanoma and 103% in the experiment on M14 melanoma.
